Test results reported in PubChem BioAssay (NCATS).
Results filed as inconclusive are left out. Where a call stands in place of a potency, no number is given. Active and inactive are the calls of the source. The call rests on the fitted dose curve; in most records, active means well fitted cell-killing curve with a large enough effect; inconclusive means small, poorly fitted or top-dose-only effect, or effect the other way; inactive means no such curve, though single readings can be large or run the other way.

Legend:
[1] = Viability qHTS for spleen associated tyrosine kinase inhibitor (SYKi) naive MV4-11 cells (AID 1963823); conditions: MV4-11 AML viability, CellTiter-Glo luminescence, 72 h; series mostly up to 45 µM; further: nearly all actives have a fitted effect of over 40% in size
In short: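 qHTS, SYK inhibitor-naive MV4-11; 500 cells/well; 72 hr compound exposure, 37 C; CellTiter-Glo added, 10 min RT; luminescence read.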

[2] = Viability qHTS for spleen associated tyrosine kinase inhibitor (SYKi) drug resistant MV4-11 cells (AID 1963824); conditions: SYKi-resistant MV4-11 viability, CellTiter-Glo, 72 h; series mostly up to 45 µM; further: nearly all actives have a fitted effect of over 35% in size
In short: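 SYK-inhibitor-resistant MV4-11 AML cells were seeded at 500 per well onto compound and cultured 72 hours (37 °C, 5% CO2). CellTiter-Glo was then added, and after 10 min at room temperature, luminescence gave viability.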
Potency means the concentration at half of the fitted maximal effect.

SMILES | Potency [1] | Potency [2]
CC1=CC(=O)CC(C)(C)[C@@]1(O)/C=C/C(C)O[C@@H]1O[C@H](CO)[C@@H](O)[C@H](O)[C@H]1O (stereo partly specified) | inactive | inactive
CC1=C(C(=O)Nc2cc(Cl)ccc2Cl)C(c2ccco2)C2=C(CCCC2=O)N1 (stereo unspecified) | 14.6 µM (active) | 16.4 µM (active)
COC(=O)C1=COC(OC2OC(CO)C(O)C(O)C2O)C2C(C)C(OC(C)=O)C(OC(=O)c3ccccc3)C12 (stereo unspecified) | inactive | inactive
